About 83,000 compounds went through this panel and 20% of them were active in at least one assay; those are over-represented in the sample as a whole.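 Cell lines were cultured in 96-well plates, exposed to a single compound concentration, and assessed for percent growth 48 hours later.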 Activity calls are given as the source filed them. The calls were made as follows: active = growth percent below 10; inactive = the rest.
These compounds were tested on NCI-H322M lung (assay: NCI-60 one-dose screen, 48 h (100 = growth as untreated, 0 = no growth, -100 = all killed)). Settings: 10 µM unless noted.

| SMILES | growth |
| --- | --- |
| CCC(CC)N1C(=O)/C(=c2\sc3n(c2=O)NC2C(N=3)N(CC)C(=O)N2CC)c2ccccc21 (stereo not drawn) | 80.6% (inactive) |
| CN1CCN(c2ccc(/C=N/Nc3nc4ccccc4c(=O)n3-c3ccccc3)cc2)CC1 | 103% (inactive) |
| CC1=NC2=NC(=O)/C(=C3/N=C(C)C=C(c4ccccc4)N3N)NN2C(c2ccccc2)=C1 | 103% (inactive) |
| Nc1ncc(-c2ccc3ncnc(N4CCc5cc(F)c(F)cc54)c3c2)cn1 | 33.1% (inactive) |
| COc1ccc(Oc2ccc(/C=N/NC(=O)CSc3nc4ccccc4c(=O)n3-c3ccc(Cl)cc3)cc2)cc1 | 84.7% (inactive) |
| COc1ccc2c(c1)Oc1nc(N)c(C#N)c(N)c1C2Sc1ccc(C)cc1 (stereo not drawn) | 51.9% (inactive) |
| CC(=O)C1=C(C)NC(NN)=NC1c1cccc(Cl)c1 (stereo not drawn) | 96.7% (inactive) |
| O=C(NNc1nc2cc(F)ccc2n2c(CO)ccc12)c1cnccn1 | 22.7% (inactive) |
| NC(N)=Nc1ccc(Oc2cccc(NC(N)=Nc3ccc(Br)cc3)c2)cn1 | 65.1% (inactive) |
| CCOC(=O)C1=NNC(c2ccc(Cl)cc2)C1C(=O)N1C(=S)NC(=O)C1CC(C)C (stereo not drawn) | 94.7% (inactive) |
| CC/C(=C/c1c(O)cccc1OC)c1ccc2c(OC)cccc2[o+]1 | 101% (inactive) |
| Cn1ccnc1C(=O)/C=C/c1ccc(CNC(=O)c2ccc(Cl)cc2)cc1 | 6.29% (active) |
| COc1c(N2CC3CCCNC3C2)c(F)cc2c(=O)c(C(=O)N/N=C/c3ccc(F)cc3)cn(C3CC3)c12 (stereo not drawn) | 93.3% (inactive) |
| CN(C)CCNC(=O)c1ccc(-c2nc3ccc4[nH]ncc4c3c3c2CCC3)cc1 | 6.34% (active) |
| C=C(C=O)[C@@H]1CC[C@]2(COC(C)=O)CC[C@]3(C)C(CC[C@@H]4[C@@]5(C)CC[C@H](OC(C)=O)C(C)(C)[C@@H]5CC[C@]43C)[C@@H]12 (stereo partly drawn) | 40.5% (inactive) |
| COc1c(N2CC3CCCNC3C2)c(F)cc2c(=O)c(C(=O)N/N=C/c3c[nH]c4ccccc34)cn(C3CC3)c12 (stereo not drawn) | 105% (inactive) |
| COc1cc(C2N=C(NNc3ccccc3)NC(C)=C2C(C)=O)ccc1O (stereo not drawn) | 88.1% (inactive) |
| CCCCCc1ccc(S(=O)(=O)Nc2cccc(-c3csc(NC(=O)CNCCN(C)C)n3)c2)cc1 | 90.4% (inactive) |
| CCCCCc1ccc(S(=O)(=O)Nc2cccc(-c3csc(NC(=O)CCCCCN4CCN(CCO)CC4)n3)c2)cc1 | 87.5% (inactive) |

| SMILES | growth |
| --- | --- |
| CS(=O)(=O)Nc1cc(-c2ccc3ncc(C#N)c(NCc4ccccc4O)c3c2)cnc1Cl | 16.1% (inactive) |
| CC(=O)N1C(=S)NC(=O)C1CC(C)C (stereo not drawn) | 97.6% (inactive) |
| COc1cc(/C=C2\C(=O)Nc3ccccc32)ccc1OCc1ccc(Cl)cc1 | 99.7% (inactive) |
| COc1cc2oc(-c3cccc(NC(=O)c4cc(N)ccc4Cl)c3)cc(=O)c2c(OC)c1OC | 105% (inactive) |
| COc1ccc(Cn2cc3c(c2-c2cc(OC)c(OC)c(OC)c2)CCc2c(CN4CCCC4)noc2-3)cc1 | 51.8% (inactive) |
| CCCCCc1ccc(S(=O)(=O)Nc2cccc(-c3csc(NCCN4CCN(C)CC4)n3)c2)cc1 | 82.9% (inactive) |
| CCC1=Cc2cc(OC)ccc2OC12C=Cc1cc(OC)ccc1O2 (stereo not drawn) | 50.2% (inactive) |
| CCCCCc1ccc(S(=O)(=O)Nc2cccc(-c3csc(NC(=O)CCCCCN4CCN(C)CC4)n3)c2)cc1 | 84.1% (inactive) |
| N#Cc1cnc2ccc(-c3cnc4[nH]ncc4c3)cc2c1N1CCc2cc(F)c(Cl)cc21 | 15.3% (inactive) |
| CC(C)C[C@@H]1N[C@@]2(C(=O)Nc3ccccc32)[C@@H](c2ccc(F)cc2)[C@@H]1C(=O)c1ccc(O)cc1 | 99.1% (inactive) |
| O=C(NNc1nc2cc(F)cc(F)c2n2cccc12)c1cnccn1 | 30.2% (inactive) |
| O=C(NNc1nc2cc(F)c(F)cc2n2cccc12)c1cnccn1 | 35% (inactive) |
| O=C(CNc1nc(-c2cccc([N+](=O)[O-])c2)cs1)Nc1cccc([N+](=O)[O-])c1 | 58.9% (inactive) |
| CC(Nc1c(C#N)cnc2ccc(-c3cnc(N)nc3)cc12)c1ccccc1 (stereo not drawn) | 6.93% (active) |
| C=CCn1c(SCC(=O)Nc2ccc(C(=O)/C=C/c3ccc(Cl)cc3)cc2)nnc1-c1c[nH]c2ccccc12 | 88% (inactive) |
| CCCCCc1ccc(S(=O)(=O)Nc2cccc(-c3csc(NC(=O)CN4CCN(C)CC4)n3)c2)cc1 | 100% (inactive) |
| O=C(NCc1ncc[nH]1)c1ccc(-c2nc3ccc4[nH]ncc4c3c3c2CCCC3)cc1 | 21.4% (inactive) |
| Cc1c(Cl)cccc1S(=O)(=O)Nc1ccc2c(c1)C(=O)N(C1CCC(=O)NC1=O)C2=O (stereo not drawn) | 88.8% (inactive) |
| COC(=O)C1(C)CCC[C@]2(C)[C@H]3C[C@H]4C(C(C)C)=C[C@]3(CC[C@@H]12)[C@H]1[C@@H]4[C@@H](OC(=O)c2ccco2)CC[C@@H]1OC(=O)c1ccco1 (stereo partly drawn) | 106% (inactive) |
